Usually AC50 stands for the concentration at which the activity in the assay is half-maximal.

Calls of active or inactive are those of the source. The calls were made as follows: active = hit-call score of the fitted dose curve at least 0.9, where 1 is the maximum; inactive = score below 0.9.

Read-out in this test: Glutathione S-transferase M3 (GSTM3), GSTM3 (gene 2947)
The test can be described thus: LTEA_HepaRG_GSTM3: Life Technologies and Expression Analysis (LTEA) Assay for Glutathione S-transferase M3 (GSTM3) using HepaRG (AID 2283501). To be noted: mRNA level, 48 h; actives raise or lower the signal. The protocol: LTEA_HepaRG is a cell based, multiplexed-readout assay that uses HepaRG, a human liver cell line, with measurements taken at 48 hours after chemical dosing on a 96-well plate.LTEA_HepaRG_GSTM3 is one of 102 assay component(s) measured in the LTEA HepaRG cell culture assay. It is a marker of Oxidative Stress.Data from the assay component LTEA_HepaRG_GSTM3 was analyzed into 1 endpoint. This assay endpoint, LTEA_HepaRG_GSTM3, was analyzed with bidirectional fitting relative to DMSO as the negative control and baseline of activity. Using a type of inducible reporter, measures of mRNA induction for gain or loss-of-signal activity can be used to understand regulation of transcription factor activity. To generalize the intended target to other relatable targets, this assay endpoint is annotated to the transferase intended target family, where the subfamily is alkyl and aryl transferase.
A total of 1060 chemcials from the ToxCast library were tested in eight-point concentration-response experiments. Cell culture and cytotoxicity assays were conducted at Thermo Fisher Scientific's Custom Services facility (Madison, WI). A single lot of human HepaRG cells (Thermo Fisher Scientific, Frederick, MD) was used for the cell culture experiments. 96-well format collagen type I coated plates of human HepaRG cells were prepared using established methods. Briefly, cryopreserved HepaRG cells were thawed, plated at a density of approximately 100,000 cells/well in HepaRG Thaw, Plate, and General Purpose media (HPRG770, Thermo Fisher Scientific), and incubated for 48 hours. 0.5% DMSO was selected as vehicle control to balance the requisite need of DMSO in HepaRG cultures to maintain differentiation (for example, baseline metabolism, proportions of hepatocytes vs. cholangiocytes), while enabling further hepatic receptor pathway activation (for example, PXR and CAR) in response to chemical exposure. 48 hours after plating, the culture medium was replaced with HepaRG Serum-Free Incudtion Media. Cells were exposed to each test chemical in duplicate and maintained in CO2 incubators for another 48 hours. Chemical plates were thawed to room temperature and 200x concentrations of treatment groups were prepared. 8-point conentration-reponse curves were made with the highest exposure at 100 uM, followed by half-log dilutions, all in 0.5% DMSO. Each test plate contained variouse controls, induction positive controls (1mM phenobarbital), cytotoxicity positive controls ([…] aflatoxin B1), vehicle controls (0.5% DMSO), and total lysis controls (0.5% DMSO). Cell morphology images were taken using an Essen IncuCyte FLR automated microscope, with six 96-well plates imaged in about 24 minutes. Images were captured and exported and JPEG files. Spent culture media was transfered to black-well plates for the LDH assay, and remaining media was sorted at -80 C for later use. Cells were treated with RLT buffer and frozen until shipped for gene expression analysis. Total RNA was isolated from the cell suspension in 75 uL of Buffer RLT (Qiagen, Germantown, MD 20874) by Quintiles/Expression Analysis (Durham, NC) using a custom isolation procedure. Total RNA from each plate well was transferred to a preamplification plate. Fluidigm's 96.96 Dynamic ArrayTM (Fluidigm, Amsterdam, the Netherlands) technology was used for gene expression analyses by quantitative reverse transcription polymerase chain reaction (qRT-PCR, performed by Quintiles/Expression Analysis, Durham, NC)89. Standard TaqManTM Assays (Applied Biosystems/ThermoFisher Scientific, Foster City, CA) were used to assess the expression of 93 genes selected based on their selectivity and sensitivity to important hepatic receptors known to be modulated by environmental chemicals; importance in human hepatocyte functionality; and hepatotoxicity. […]
Take `O=S(=O)(O)c1ccc(N=Nc2c(O)ccc3cc(S(=O)(=O)O)ccc23)cc1`: the compound was called inactive.
As for `OC[C@H]1O[C@@](CO)(O[C@H]2O[C@H](CO)[C@@H](O)[C@H](O)[C@H]2O)[C@@H](O)[C@@H]1O`, the compound was classed as inactive.
For `OCc1ccccc1`, the call was inactive.
As for `CCCCC(CC)C(=O)OCCOCCOCCOC(=O)C(CC)CCCC` (stereo not given), the compound was called inactive.
As for `CC(=O)c1ccccc1`, the compound was called inactive.
Regarding `CC(C)C(=O)Nc1ccc([N+](=O)[O-])c(C(F)(F)F)c1`, the AC50 was 50 µM (active).
On to `CCOc1ccc2[nH]cc(C(=O)NCc3ccccc3)c(=O)c2n1`, for which the call was inactive.
`CCc1ccc(O)c(C(C)(C)C)c1`: the outcome was inactive.
Regarding `O=C(NO)C1(NS(=O)(=O)c2ccc(Oc3ccc(F)cc3)cc2)CCOCC1`, the result was inactive.
On to `OC[C@H]1O[C@@H]2O[C@H]3[C@H](O)[C@@H](O)[C@@H](O[C@H]4[C@H](O)[C@@H](O)[C@@H](O[C@H]5[C@H](O)[C@@H](O)[C@@H](O[C@H]6[C@H](O)[C@@H](O)[C@@H](O[C@H]7[C@H](O)[C@@H](O)[C@@H](O[C@H]1[C@H](O)[C@H]2O)O[C@@H]7CO)O[C@@H]6CO)O[C@@H]5CO)O[C@@H]4CO)O[C@@H]3CO`, for which the outcome was inactive.
On to `NC(N)=O`, for which the compound was called inactive.
`O=C(O)[C@H](O)[C@@H](O)C(=O)O`: the call was inactive.
Still for that read-out and setting: the entry for `CCCCCCCC/C=C\CCCCCCCC(=O)OC[C@@H](O)[C@H]1OC[C@H](O)[C@H]1O` is “inactive”.
As to `COc1cc(C(C)C)c2c(c1)S(=O)(=O)N(COc1cc(=O)n3cccc(OCCN4CCCCC4)c3n1)C2=O`, the compound was called inactive.
Turning to `C[C@@H](Oc1ccc(CNC(=O)c2cccnc2Oc2ccc3c(c2)OCO3)c(F)c1)C(=O)O`, the compound was classed as inactive.
For the compound `NNC(=O)c1ccncc1`, the outcome was inactive.
Same read-out and setting: the entry for `c1ccc2ncccc2c1` is “inactive”; for `COS(C)(=O)=O` it is “inactive”; for `CCc1cccc(CC)c1N` it is “inactive”.
Turning to `OCC(CO)(CO)CO`, the call was inactive.
Same read-out and setting: the entry for `O=C(O)c1ccc2c(c1)nc(C(=O)NC1CCN(C3CC3)CC1)n2Cc1cc(-c2ccc(Cl)s2)on1` is “inactive”; for `CCCCCCCCN(C)C` it is “inactive”.
As to `c1ccc(C(O[C@@H]2CCCN(CCc3ccc4c(c3)OCO4)C2)c2ccccc2)cc1`, the AC50 was 90.3 µM (active).
Take `C[C@]12C=CC(=O)C=C1CC[C@H]1[C@@H]3C[C@@H](O)[C@](O)(C(=O)CO)[C@@]3(C)C[C@H](O)[C@@]12F`: the call was inactive.
For the compound `COCc1nnc(-c2ccc[n+]([O-])c2)n1-c1c(Cl)c(Cl)cc2[nH]c(=O)c(=O)[nH]c12`, the compound was classed as inactive.
As to `OC(Cn1cncn1)(Cn1cncn1)c1ccc(F)cc1F`, the compound was classed as inactive.
For the compound `CCCCCCCCCC`, the compound was called inactive.
The same measure, in the same setting: the value for `OCCNCCO` was “inactive”; that for `Cc1ccc(S(=O)(=O)NC(=O)NN2CCCCCC2)cc1` was “inactive”; that for `Cc1nc(-c2ccccn2)ncc1C(=O)Nn1cc(C)c2cc(F)ccc21` was “inactive”.
Turning to `CCN(CC)C(=S)SSC(=S)N(CC)CC`, the result was inactive.
Take `CCCCCCCCCCCCCCCCOS(=O)(=O)O`: the result was inactive.
Regarding `O=c1[nH]cnc2c1ncn2[C@H]1CC[C@@H](CO)O1`, the result was inactive.
Consider `Cn1cc[nH]c1=S`, for which the compound was called inactive.
On to `CNC(C)=O`, for which the compound was classed as inactive.
For `CCn1nc(C)c2c1C(=O)NCC(c1ccc(O)cc1)=N2`, the call was inactive.
As for `Cc1nccn1-c1ccc(Sc2cccc(C3(C(N)=O)CCOCC3)c2)cc1`, the AC50 was 23.8 µM (active).
For the compound `OC(CCl)CCl`, the result was inactive.
For the compound `CCCCCCCCCCCCCCO`, the outcome was inactive.
For `OCCOCCOCCO`, the compound was called inactive.

The values are drawn from PubChem BioAssay (EPA / NIEHS).
